The source made the active and inactive calls.
Biological target: Luciferin 4-monooxygenase (Photinus pyralis) (UniProt P08659)
Experiment: inhibition of purified Photinus pyralis luciferase – biochemical, luminescence, purified enzyme, 2006 set, primary screen (AID 1141);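 note: cell-free assay with purified firefly luciferase at 100 ng per well in PBS; test concentration not given here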
Details: purified firefly luciferase, SteadyGlo luminescence, 30 min; higher = more signal, called active from +8 up or from −8 down

Luciferin 4-monooxygenase (Photinus pyralis), sequence (P08659 whole entry, looked up): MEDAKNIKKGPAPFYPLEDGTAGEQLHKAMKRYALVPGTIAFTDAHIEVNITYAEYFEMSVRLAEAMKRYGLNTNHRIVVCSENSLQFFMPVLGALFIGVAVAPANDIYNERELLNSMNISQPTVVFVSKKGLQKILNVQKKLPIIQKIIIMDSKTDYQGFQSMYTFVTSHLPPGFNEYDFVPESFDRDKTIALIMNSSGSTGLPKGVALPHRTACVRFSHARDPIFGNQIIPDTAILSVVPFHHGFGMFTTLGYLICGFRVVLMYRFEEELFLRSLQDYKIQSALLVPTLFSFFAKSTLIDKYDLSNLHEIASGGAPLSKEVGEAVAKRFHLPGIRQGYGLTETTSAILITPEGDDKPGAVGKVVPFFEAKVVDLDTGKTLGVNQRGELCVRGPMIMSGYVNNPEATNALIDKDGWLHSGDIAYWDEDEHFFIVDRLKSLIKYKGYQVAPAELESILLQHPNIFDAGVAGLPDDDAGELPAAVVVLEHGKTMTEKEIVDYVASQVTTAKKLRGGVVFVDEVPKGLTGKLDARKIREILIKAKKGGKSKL

z-score, inactive:
Cc1ccc(S[C@]2(C(=O)NCCCN(C)C)CC(=O)N(C3CCCCC3)[C@@H]2c2ccc(CO)cc2I)cc1 -1.38, O=C1C2C=CC(C(O)C#Cc3ccccc3)N(Nc3ccccc3)C2C(=O)N1c1ccccc1 (stereo not drawn) -0.934, O=C1NC(=O)C2C1C=CC(C(O)C=Cc1ccc([N+](=O)[O-])cc1)N2Nc1ccccn1 (stereo not drawn) -1.07, Cc1ccc(S(=O)(=O)N[C@H]2COC(=O)CC=C[C@H](C)COC(=O)N[C@@H](C)C(=O)CC=C[C@@H]2C)cc1 -0.537, Cc1ccc(N2C(=O)c3ccccc3[C@](C)(C(=O)NCC(C)C)[C@@H]2c2ccc(CO)cc2)nc1 0.525, O=C1C2C=CC(C(O)c3ccccc3)N(n3cnnc3)C2C(=O)N1Cc1ccccc1 (stereo not drawn) -1.55, COc1cc([C@@H]2N[C@H](C(=O)O)Cc3c2[nH]c2ccccc32)cc(OC)c1OC -0.538, C=CCNC(=O)[C@H]1[C@@H]2C(=O)O[C@@H](c3ccccc3)[C@@H](c3ccccc3)N2[C@@H](c2ccc(O)cc2)[C@]12C(=O)Nc1ccc(C#CCNC(N)=O)cc12 -1.25, CCC#CCN(Cc1ccccc1Br)[C@H](/C=C/c1ccccc1)[C@@H](O)Cc1ccccc1 -0.686, CCCC=C(CCC)[C@@H](NC(=O)c1ccccc1)c1ccccc1 0.0419, CO[C@H]1O[C@H](CO)[C@@H](OC(=O)CCc2ccccc2)[C@@H]2OC(=O)[C@H](Cc3cccc(Br)c3)C/C=C/C[C@@H](Cc3cccc(Br)c3)C(=O)O[C@@H]12 -1.07, C=CCC(OC(C)=O)[C@@H]1[C@@H](N(Cc2cccc3ccccc23)C(=O)c2ccc(C)cc2)c2cc(OCCCO)ccc2N1C(=O)c1ccc(-c2ccccc2)cc1 (stereo partly drawn) -1.18, Cc1ccc(N2C(=O)c3ccccc3[C@](C)(C(=O)O)[C@@H]2c2ccc(CO)cc2)nc1 -1.46, C[C@@H]1CC[C@H]2C(=O)N3[C@@H](CC[C@@H](C)[C@@H]3c3cccc(N4CCOCC4)c3)C(=O)N2[C@H]1c1cccc(N2CCOCC2)c1 -1.23, Cc1ccc(S[C@]2(C(=O)NCCN3CCOCC3)CC(=O)N(C3Cc4ccccc4C3)[C@@H]2c2ccc(CO)cc2I)cc1 -0.83, N#Cc1ccc(NN2C(C(O)c3ccc(I)cc3)C=CC3C(=O)N(c4ccccc4)C(=O)C32)cc1 (stereo not drawn) 0.628, CCOC(=O)[C@H]1C/C=C/C[C@H](C(=O)OCC)C(=O)O[C@H]2[C@@H](OC)O[C@H](CO)[C@@H](OC(=O)Nc3ccc(Br)cc3)[C@@H]2OC1=O -1.72, C[C@@H]1C=CCC(=O)OC[C@H]2O[C@@H](C=C[C@@H]2O)[C@H](C)C=CCC(=O)OC[C@H]2O[C@H]1C=C[C@@H]2O -0.304, CO[C@@H]1COC(=O)[C@H](C)NC(=O)CC=C[C@@H](C)[C@H](NS(=O)(=O)c2ccc(C)cc2)COC(=O)CC=C[C@@H]1C -1.11, C=C(CCCC)/C(=C/C[C@@H](OC(=O)c1ccncc1)c1cccc(OCCO)c1)c1cc(C(=O)OC)ccc1OC -2.22, [N-]=[N+]=NCc1ccccc1C[C@]1(C(N)=O)N=C(c2ccc(OCCCO)cc2)O[C@H]1c1ccccc1CN=[N+]=[N-] -3.84, CCCCO[C@H]1C[C@H]2C(Br)=C[C@@]1(CO)C(=O)[C@]21CO1 -0.553, CC(C)N1CC=CC23O[C@@H]4/C=C\CCCOC(=O)C4[C@H]2C(=O)N(CCCCCO)[C@@H]3C1=O (stereo partly drawn) -1.32, CO[C@@H]1COC(=O)[C@H](C)NC(=O)CC=C[C@@H](C)[C@H](OC)COC(=O)[C@H](C)NC(=O)CC=C[C@H]1C -1.57, CCOC(=O)C[C@H]1[C@H](OC(=O)Cc2ccc3c(c2)OCO3)[C@@H](NC(=O)c2ccc3ccccc3c2)c2cc(OCCCO)ccc2N1C(=O)Cc1ccc(OC)cc1 -0.953, CCCN1C(=O)[C@@]2(CCS(=O)(=O)c3ccccc3)N=C(c3ccc(OCCCO)cc3)O[C@H]2c2ccccc21 -0.869, CCCC[C@@H]1C[C@H]1[C@@H](NC(=O)c1cccs1)c1ccc(Cl)cc1 0.191, C[C@H]1COC(=O)[C@@H]2CCCN2C(=O)[C@@H](C)COC(=O)[C@@H]2CCCN2C1=O -0.515

Reference: PubChem BioAssay
